Data: PubChem BioAssay AID1159580 (chemical genetic matrix, 2015)
The campaign covered roughly 5,500 compounds. About 2,000 (36%) were called active. Inconclusive results (about 18%) are left out. No stated cut-off is given here; in the data, active means normalized growth mostly below about 0.91 (no sharp cut-off); inconclusive means no clear call, values can overlap the other calls; inactive means mostly above about 0.92. The list shows a part of the results.

Assay: chemical genetic growth profiling, strain panel (AID 1159580);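 further: tested at 20 µM; growth read once vehicle control cultures reached saturation at 30 °C; 1 = growth at the plate median or of vehicle wells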
Conditions: S. cerevisiae deletion strains, growth OD
[1] = locus YAR019C, strain CDC15, stronger effect = lower value
[2] = locus YBL105C, strain PKC1, stronger effect = lower value
[3] = locus YBR135W, strain CKS1, stronger effect = lower value
[4] = locus YBR136W, strain MEC1, stronger effect = lower value
[5] = locus YBR160W, strain CDC28, stronger effect = lower value
[6] = locus YDL017W, strain CDC7, stronger effect = lower value
[7] = locus YDL028C, strain MPS1, stronger effect = lower value
[8] = locus YDL101C, strain DUN1, stronger effect = lower value
[9] = locus YDL108W, strain KIN28, stronger effect = lower value
[10] = locus YDL132W, strain cdc53, stronger effect = lower value
[11] = locus YDL214C, strain PRR2, stronger effect = lower value
[12] = locus YDR052C, strain DBF4, stronger effect = lower value
[13] = locus YDR054C, strain cdc34, stronger effect = lower value
[14] = locus YDR226W, strain ADK1, stronger effect = lower value
[15] = locus YDR477W, strain SNF1, stronger effect = lower value
[16] = locus YER123W, strain YCK3, stronger effect = lower value
[17] = locus YER133W, strain GLC7, stronger effect = lower value
[18] = locus YFL009W, strain cdc4, stronger effect = lower value
[19] = locus YFL029C, strain CAK1, stronger effect = lower value
[20] = locus YFR003C, strain YPI1, stronger effect = lower value
[21] = locus YFR019W, strain FAB1, stronger effect = lower value
[22] = locus YFR028C, strain CDC14, stronger effect = lower value
[23] = locus YGR040W, strain KSS1, stronger effect = lower value
[24] = locus YGR052W, strain FMP48, stronger effect = lower value
[25] = locus YGR092W, strain DBF2, stronger effect = lower value
[26] = locus YHR030C, strain SLT2, stronger effect = lower value
[27] = locus YHR079C, strain IRE1, stronger effect = lower value
[28] = locus YHR082C, strain KSP1, stronger effect = lower value
[29] = locus YHR205W, strain SCH9, stronger effect = lower value
[30] = locus YIL147C, strain SLN1, stronger effect = lower value
[31] = locus YJL095W, strain BCK1, stronger effect = lower value
[32] = locus YJL128C, strain PBS2, stronger effect = lower value
[33] = locus YJL157C, strain FAR1, stronger effect = lower value
[34] = locus YJR016C, strain ILV3, stronger effect = lower value
[35] = locus YJR066W, strain TOR1 (second series), stronger effect = lower value
[36] = locus YJR066W, strain TOR1, stronger effect = lower value
[37] = locus YKL048C, strain ELM1, stronger effect = lower value
[38] = locus YKL067W, strain YNK1, stronger effect = lower value
[39] = locus YKL101W, strain HSL1, stronger effect = lower value
[40] = locus YKL193C, strain SDS22, stronger effect = lower value
[41] = locus YKL203C, strain TOR2, stronger effect = lower value
[42] = locus YLR113W, strain HOG1, stronger effect = lower value
[43] = locus YLR133W, strain CKI1, stronger effect = lower value
[44] = locus YLR403W, strain SFP1, stronger effect = lower value
[45] = locus YML070W, strain DAK1, stronger effect = lower value
[46] = locus YMR001C, strain CDC5, stronger effect = lower value
[47] = locus YMR205C, strain PFK2 (second series), stronger effect = lower value
[48] = locus YMR277W, strain FCP1, stronger effect = lower value
[49] = locus YNL006W, strain LST8, stronger effect = lower value
[50] = locus YNL020C, strain ARK1, stronger effect = lower value
[51] = locus YNL161W, strain CBK1, stronger effect = lower value
[52] = locus YNL183C, strain NPR1, stronger effect = lower value
[53] = locus YNL207W, strain RIO2, stronger effect = lower value
[54] = locus YNL222W, strain SSU72, stronger effect = lower value
[55] = locus YNL307C, strain MCK1 (second series), stronger effect = lower value
[56] = locus YOL078W, strain AVO1, stronger effect = lower value
[57] = locus YOL136C, strain PFK27, stronger effect = lower value
[58] = locus YOR061W, strain CKA2, stronger effect = lower value
[59] = locus YOR119C, strain RIO1, stronger effect = lower value
[60] = locus YOR231W, strain MKK1, stronger effect = lower value
[61] = locus YOR329C, strain SCD5, stronger effect = lower value
[62] = locus YPL031C, strain PHO85, stronger effect = lower value
[63] = locus YPL153C, strain RAD53, stronger effect = lower value
[64] = locus YPL204W, strain HRR25, stronger effect = lower value
[65] = locus YPL209C, strain IPL1, stronger effect = lower value
[66] = locus YPL256C, strain CLN2, stronger effect = lower value
[67] = locus YPR025C, strain CCL1, stronger effect = lower value
[68] = locus YPR106W, strain ISR1, stronger effect = lower value
[69] = locus YPR111W, strain DBF20, stronger effect = lower value
[70] = strain NNK1, stronger effect = lower value
[71] = strain TSCII, stronger effect = lower value

Measured: normalized growth

Cc1c(Cl)cccc1NC(=S)N1CCCN(c2nc3ccc(Cl)cc3s2)CC1
inactive: [1] 0.977 | [2] 0.977 | [3] 0.983 | [4] 0.979 | [5] 0.978 | [6] 0.972 | [7] 0.978 | [8] 0.965 | [9] 0.983 | [10] 0.99 | [11] 0.97 | [12] 0.986 | [13] 0.975 | [14] 0.984 | [15] 0.933 | [16] 0.936 | [17] 0.941 | [18] 0.98 | [19] 0.968 | [20] 0.985 | [21] 1.01 | [22] 0.98 | [23] 0.937 | [24] 0.975 | [25] 0.722 | [27] 0.7 | [28] 1.06 | [29] 0.97 | [30] 0.981 | [31] 0.863 | [32] 0.957 | [33] 0.897 | [34] 0.978 | [35] 0.84 | [36] 0.947 | [37] 0.97 | [38] 0.947 | [39] 0.963 | [40] 0.978 | [41] 0.974 | [43] 0.941 | [44] 0.898 | [45] 0.972 | [46] 0.982 | [47] 0.971 | [48] 0.976 | [49] 0.963 | [50] 0.909 | [51] 0.986 | [52] 0.989 | [53] 0.976 | [54] 0.98 | [55] 0.951 | [56] 0.992 | [57] 0.942 | [58] 0.87 | [59] 0.974 | [60] 0.876 | [61] 0.974 | [62] 0.937 | [63] 0.908 | [64] 0.876 | [65] 0.978 | [67] 0.975 | [68] 0.981 | [69] 0.992 | [70] 0.984 | [71] 0.976
active: [26] 0.625 | [42] 0.794 | [66] 0.772

CC(C)(C)C1=NN(c2nc3ccc(Cl)cc3s2)C(=O)C1
inactive: [14] 0.898
active: [1] 0.484 | [2] 0.0905 | [3] 0.0897 | [4] 0.102 | [5] 0.111 | [6] 0.0926 | [7] 0.105 | [8] 0.496 | [9] 0.516 | [10] 0.436 | [11] 0.104 | [12] 0.116 | [13] 0.225 | [15] 0.11 | [16] 0.0976 | [17] 0.11 | [18] 0.11 | [19] 0.0958 | [20] 0.0998 | [21] 0.109 | [22] 0.101 | [23] 0.121 | [24] 0.114 | [25] 0.0994 | [26] 0.106 | [27] 0.111 | [28] 0.121 | [29] 0.00427 | [30] 0.104 | [31] 0.104 | [32] 0.103 | [33] 0.101 | [34] 0.118 | [35] 0.0988 | [36] 0.108 | [37] 0.119 | [38] 0.144 | [39] 0.0952 | [40] 0.093 | [41] 0.1 | [42] 0.14 | [43] 0.107 | [44] 0.00206 | [45] 0.1 | [46] 0.15 | [47] 0.0849 | [48] 0.262 | [49] 0.12 | [50] 0.107 | [51] 0.429 | [52] 0.105 | [53] 0.179 | [54] 0.504 | [55] 0.107 | [56] 0.0851 | [57] 0.111 | [58] 0.0975 | [59] 0.114 | [60] 0.104 | [61] 0.299 | [62] 0.0965 | [63] 0.0988 | [64] 0.11 | [65] 0.0986 | [66] 0.121 | [67] 0.124 | [68] 0.199 | [69] 0.463 | [70] 0.106 | [71] 0.48
